Compound activity: PubChem BioAssay, National Center for Advancing Translational Sciences (NCATS)
Shown is part of a subset that was picked to be rich in hits.
Methyltransferases – Primary Screen for Target Class Profiling of Small Molecule Inhibitors of Methyltransferases; purified enzyme, MTase-Glo SAH luminescence; stronger effect = lower value; calls only at 40 µM; actives 3.9% (n = 25,000); call rule not given here
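Each enzyme was assayed with SAM and its substrate. SAH formation detected by MTase-Glo luminescence; single-point 40 uM screen[…].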
* = called active by the depositor; i = inactive; + = active, no number; ! = not active in a repeat. On the % scale 0 is the no-effect control and ±100 the full control effect.

SMILES	Methyltransferases
COc1ccc(-c2nnc3n(Cc4ccccc4)c(=O)c4ccccc4n23)cc1OC	i
CC1CCC2(C(=O)OC3OC(CO)C(O)C(O)C3O)CCC3(C)C(=CCC4C5(C)CC(O)C(O)C(C)(C(=O)O)C5CCC43C)C2C1(C)O (stereo not drawn)	i
COc1cccc(N2C(=O)c3cc4sccc4n3CC2(C)C(=O)NC2CCCCCC2)c1 (stereo not drawn)	i
Cc1ccc(Nc2ccn3c(=O)n(CC(=O)Nc4ccc(F)cc4F)nc3n2)cc1	i
CC1(C(=O)NC2CCCCCC2)Cn2nc(-c3ccco3)cc2C(=O)N1Cc1ccc(F)cc1 (stereo not drawn)	i
CCN(CC)CC(O)Cn1c2c(c3cc(C)ccc31)CCCC2=O (stereo not drawn)	i
COc1ccccc1N1CCN(C(=O)CCCc2nnc3n4nc(-c5ccccc5)nc4c4ccccc4n23)CC1	i
CN1C(=O)c2cc(C(=O)NCc3ccccc3F)nn2CC1(C)C(=O)NC1CCCCC1 (stereo not drawn)	i
CC(C)CCNC(=O)C1(C)Cn2c(cc3ccccc32)C(=O)N1Cc1ccc(N(C)C)cc1 (stereo not drawn)	i
Cc1cc(=O)oc2cc(NC(=O)[C@H](CCC(=O)O)NC(=O)[C@H](CC(C)C)NC(=O)[C@H](CC(C)C)NC(=O)OCc3ccccc3)ccc12	+
CCN(CC)c1nc2c(-c3ccc(Cl)cc3)nnn2c2ccccc12	i
COc1ccc(Cn2c(=O)c3ccccc3n3c(-c4ccc(Cl)cc4)nnc23)cc1	i
O=S(=O)(Nc1ccccc1Cl)c1ccc2[nH]c3c(c2c1)CCCC3	i
CC1=CC(=O)CC(C)(C)C1/C=C/C(C)OC1OC(COC2OCC(O)C(O)C2O)C(O)C(O)C1O (stereo not drawn)	i
O=C(CCCc1nnc2n3nc(-c4ccccc4)nc3c3ccccc3n12)NCc1ccccc1Cl	i
COC(=O)N1CCN(Cc2cccc(NC(=O)Nc3ccc(C)nc3)c2F)CC1	i
C=C1C(O)CC2C(C(=O)O)=COC(O[C@@H]3O[C@H](COC(=O)c4ccc(O)cc4)[C@@H](O)[C@H](O)[C@H]3O)C12 (stereo partly drawn)	i
CCc1cccc(CC)c1NC(=O)c1nn(C)c2c1CCc1cnc(Nc3ccc(C(=O)NC4CCN(C)CC4)cc3OC(F)(F)F)nc1-2	i
Cc1cccc(-c2[nH]c(CNc3ccccc3F)nc2-c2ccc3ncnn3c2)n1	i
Fc1ccccc1CN1CCNc2cnc(OCc3cccnc3)cc2C1	i
CCCn1c(=O)c2ccc(C(=O)NCC(C)C)cc2n2c(=O)n(Cc3c(F)cccc3Cl)nc12	i
CC(C)NC(=O)N1Cc2c(sc3c2CCCC3)-n2cccc2C1c1ccccc1 (stereo not drawn)	i
CC(C)OCCCNC(=O)C1(C)Cn2c(cc3ccccc32)C(=O)N1Cc1ccccc1Cl (stereo not drawn)	i
O=C(NCc1ccc(F)cc1)c1ccc2c(=O)nc3c(-c4ccccc4F)n[nH]n3c2c1	i
COc1ccc(-c2cc3n(n2)CC(C)(C(=O)NCc2ccccc2)N(c2cccc(OC)c2)C3=O)cc1 (stereo not drawn)	i
SMILES	Methyltransferases
O=c1c2ccccc2n2c(=O)n(Cc3c(F)cccc3Cl)nc2n1Cc1ccc(F)cc1	i
CC(=O)N1c2ccc(S(=O)(=O)N(C)CC(=O)N3CCN(c4cc(C)ccc4C)CC3)cc2CC1C (stereo not drawn)	i
Cn1cc(-c2cnc(Nc3ccc(F)c(Cl)c3)c3c2CCO3)cn1	i
O=C1CN(Cc2ccc(Br)cc2)S(=O)(=O)c2ccccc2N1Cc1ccc(F)cc1	i
Cc1cc2c(cc1Cl)N(C(=O)Nc1ccnc3ccccc13)CC2	+
Cc1ccc(C(=O)C(C)n2nc3n(C)c(=O)c4ccc(C(=O)NC5CCCC5)cc4n3c2=O)cc1C (stereo not drawn)	i
COc1ccc(Cl)cc1NS(=O)(=O)c1ccc2[nH]c(=O)[nH]c2c1	i
COc1ccc(N2C(=O)c3cc4ccc(OC)cc4n3CC2(C)C(=O)NC2CCCC2)c(OC)c1 (stereo not drawn)	i
CCOCCCNC(=O)CCc1nnc2n(Cc3ccc(F)cc3)c(=O)c3ccccc3n12	i
Nc1ncnc2c1c(I)cn2C1OC(CO)C(O)C1O (stereo not drawn)	+
CCOc1ccc(CN2C(=O)c3cc4occc4n3CC2(C)C(=O)NC2CCCC(C)C2C)cc1 (stereo not drawn)	i
CCc1ccc(-c2cc3n(n2)CC(C)(C(=O)NC2CCCCC2)N(Cc2ccccn2)C3=O)cc1 (stereo not drawn)	i
CC1CCCC2OC2C(=O)c2c(O)cc(O)cc2CC(=O)O1 (stereo not drawn)	i
CCCCNC(=O)CCc1nnc2n(CCc3ccccc3)c(=O)c3ccccc3n12	i
CN(C)[C@@H]1CCc2[nH]c3ccc(NC(=O)c4ccc(F)cc4)cc3c2C1	+
CCOC(=O)Cc1ccc(NC(=O)N2Cc3c(sc4c3CCCC4)-n3cccc3C2c2cccc(F)c2)cc1 (stereo not drawn)	i
COc1cccc(CN2C(=O)c3ccc(-c4ccco4)n3CC2(C)C(=O)NC2CCCC2)c1 (stereo not drawn)	i
CC(C)(O)C1CC=C(C(=O)OC[C@H]2O[C@@H](Oc3cc(C(=O)O)cc(O)c3O)[C@H](O)[C@@H](O)[C@@H]2O)CC1 (stereo partly drawn)	+
CC(C)CCNc1nc2c(-c3cccc(Br)c3)nnn2c2ccccc12	i
COc1ccccc1CCNC(=O)c1ncn2c1C(=O)N(C1CC1)C(C)(C(=O)NC1CCCC1)C2 (stereo not drawn)	i
CCC1c2ccc(C)n2CCN1C(=O)Nc1ccccc1C(F)(F)F (stereo not drawn)	i
CN1C(=O)c2cc3ccccc3n2CC1(C)C(=O)NCC(=O)NCCc1cccs1 (stereo not drawn)	i
COc1cc(C(O)C2COC(c3ccc(OC4OC(CO)C(O)C(O)C4O)c(OC)c3)C2CO)ccc1O (stereo not drawn)	i
C=CC(=O)Nc1cccc(CN2C(=O)N(c3c(Cl)c(OC)cc(OC)c3Cl)Cc3cnc(NCCCCN(CC)CC)nc32)c1	+
CC1(C(=O)NC2CCCCCCC2)Cc2ccccc2C(=O)N1CCc1ccccc1 (stereo not drawn)	i
SMILES	Methyltransferases
CN1CCN(Cc2ccc(CC3CCN(S(=O)(=O)c4cccc(F)c4)CC3)cc2)CC1	i
CCOc1ccc(CCN2C(=O)c3cc(C(=O)OC)nn3CC2(C)C(=O)NC2CCCCCC2)cc1 (stereo not drawn)	i
COc1ccc(C(=O)Nc2cnc(-c3ccc(Cl)cc3)nc2)cc1	i
CC1(C)CC[C@]2(C(=O)O[C@@H]3O[C@H](CO)[C@@H](O)[C@H](O)[C@H]3O)CC[C@]3(C)C(=CCC4[C@@]5(C)C[C@@H](O)[C@H](O)[C@@](C)(CO)C5CC[C@]43C)C2C1 (stereo partly drawn)	+
Cc1c[nH]c2ncnc(N3CCC(CN)(C(=O)Nc4cccc(OC(=O)N(C)C)c4)CC3)c12	+
CCc1nc(-c2cccc(C)c2)c(-c2ccnc(NC(=O)c3ccccc3)c2)s1	i
CCOC(=O)c1cc2n(n1)CC(C)(C(=O)NCc1ccc(F)cc1)N(Cc1ccccc1OCC)C2=O (stereo not drawn)	i
Cc1cc(C(C#N)c2ccc(Cl)cc2)c(Cl)cc1NC(=O)c1cc(I)cc(I)c1O (stereo not drawn)	+
